Active and inactive are the calls of the source. A call without a number means that no potency is given here. Unless noted, the call rests on the fitted dose curve; in most records, active means well fitted activation curve with a large enough effect in the repeat runs; inconclusive means weak or mixed curves; inactive means flat fitted curve, though single readings scatter.
Each compound was assayed against Gonadotropin-releasing hormone receptor (Homo sapiens) (UniProt P30968) (assay: Human gonadotropin-releasing hormone receptor (GnRHR) small molecule agonists, calcium flux assay in GnRHR-HEK293 cells (AID 1920063; calls by dose curve; further: nearly all actives have a fitted effect of over 35% in size)). Conditions: calcium flux fluorescence, agonist mode; series mostly up to 57.6 µM.
In short: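 Tox21-format agonist screen using human GnRHR-expressing HEK293 cells and a fluorescent calcium dye; kinetic 3-min fluorescence reading after compound addition, 15-point concentration series run in triplicate.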

Gonadotropin-releasing hormone receptor (Homo sapiens), sequence (P30968 whole entry, looked up): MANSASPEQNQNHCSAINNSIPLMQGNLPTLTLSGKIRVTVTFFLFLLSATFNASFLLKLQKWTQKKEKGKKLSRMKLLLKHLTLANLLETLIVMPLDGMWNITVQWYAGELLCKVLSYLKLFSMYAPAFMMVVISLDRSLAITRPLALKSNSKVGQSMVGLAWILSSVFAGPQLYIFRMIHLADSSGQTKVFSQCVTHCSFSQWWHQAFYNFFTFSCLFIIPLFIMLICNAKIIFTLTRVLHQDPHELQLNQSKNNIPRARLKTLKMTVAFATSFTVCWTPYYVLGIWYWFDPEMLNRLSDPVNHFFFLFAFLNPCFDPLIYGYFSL

Row | SMILES | Potency | activity change
1 | OCCOc1ccc(OCCO)cc1 | inactive | 
2 | N#CCC(=O)O | inactive | 
3 | Nc1ncnc2c1ncn2[C@@H]1O[C@H](COP(=O)(O)O)[C@@H](O)[C@H]1O | inactive | 
4 | CCc1ccc(C)nc1 | inactive | 
5 | CN(C)c1ccc(/C=C/c2ccc([N+](=O)[O-])cc2)cc1 |  | 5.74% [at 5.22 µM, hits give high values] (inactive)
6 | C/C=C(\C)C(=O)OC/C=C(\C)CCC=C(C)C | inactive | 
7 | CC(=O)/C=C/C1C(C)=CCC(C)C1(C)C (stereo not drawn) | inactive | 
8 | Cc1cccc(C)c1NC(=O)CC12CCCN1CCC2 | inactive | 
9 | CC(=O)N1CCN(c2ccc(O)cc2)CC1 | inactive | 
10 | C=C(C)C(=O)OCCCCCCOC(=O)C(=C)C | inactive | 
11 | O=C1CCN(c2ccccc2)N1 | inactive | 
12 | Cl/C(=C\n1cncn1)c1ccc(Cl)cc1Cl | inactive | 
13 | COc1cc(C(=O)N2CCCCCCC2)cc(OC)c1OC | inactive | 
14 | COC(=O)N[C@H](C(=O)N[C@@H](Cc1ccccc1)[C@@H](O)CN(Cc1ccc(-c2ccccn2)cc1)NC(=O)[C@@H](NC(=O)OC)C(C)(C)C)C(C)(C)C | inactive | 
15 | Clc1nc2ccccc2s1 | inactive | 
16 | COC(=O)Nc1nc2ccc(Sc3ccccc3)cc2[nH]1 | inactive | 
17 | CN1N=C(C(N)=O)CCC1=O | inactive | 
18 | CCCCC(CC)CCC(CC(C)C)OS(=O)(=O)O (stereo not drawn) | inactive | 
19 | CSc1cnccn1 | inactive | 
20 | CCCCCCCOC(=O)c1ccccc1C(=O)OCCCCCCC | inactive | 

Row | SMILES | Potency | activity change
21 | CC1CC(=O)CC(C)(C)C1 (stereo not drawn) | inactive | 
22 | O=[Si]=O | inactive | 
23 | CCCCCCCC(OC)OC | inactive | 
24 | NS(=O)(=O)c1cc2c(cc1Cl)NC(CC1CCCC1)NS2(=O)=O (stereo not drawn) | inactive | 
25 | N#CCc1cccc(C(F)(F)F)c1 | inactive | 
26 | CC(C)(c1cc(Br)c(O)c(Br)c1)c1cc(Br)c(O)c(Br)c1 | inactive | 
27 | Clc1ccccc1-c1nc(-c2ccncc2)no1 | inactive | 
28 | CC(=O)C(C)O (stereo not drawn) | inactive | 
29 | CO[Si](CCCNCCNCCN)(OC)OC | inactive | 
30 | CC(=O)c1ccc2c(c1)CCCC2 | inactive | 
31 | Nc1c2ccccc2nc2ccccc12 | inactive | 
32 | NC(=O)c1cccc([N+](=O)[O-])c1 | inactive | 
33 | CCOc1cc(NC(C)=O)ccc1C(=O)OC | inactive | 
34 | CCCC(O)C(O)CO (stereo not drawn) | inactive | 
35 | O=C(O)c1ccc(O)cc1O | inactive | 
36 | C[Si](C)(C)Cl | inactive | 
37 | COC(=O)c1c(Cl)c(Cl)c(C(=O)OC)c(Cl)c1Cl | inactive | 
38 | Cc1ccc2n[nH]nc2c1 | inactive | 
39 | CCCOC(=O)C(C)O (stereo not drawn) | inactive | 

The compounds below were run against KiSS-1 receptor (Homo sapiens) (UniProt Q969F8) (assay: Human kisspeptin (KISS1R) small molecule agonists, calcium flux assay in KISS1R-HEK293 cells (AID 1920064)). Conditions: KISS1R-HEK293, calcium flux fluorescence, agonist; series mostly up to 76.8 µM.
In short: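 Intracellular calcium mobilization in KISS1R-HEK293 cells was recorded by fluorescence (Ex/Em 480/540) for 3 min following compound addition to cells pre-loaded 1 h with calcium dye.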

KiSS-1 receptor (Homo sapiens), sequence (Q969F8 whole entry, looked up): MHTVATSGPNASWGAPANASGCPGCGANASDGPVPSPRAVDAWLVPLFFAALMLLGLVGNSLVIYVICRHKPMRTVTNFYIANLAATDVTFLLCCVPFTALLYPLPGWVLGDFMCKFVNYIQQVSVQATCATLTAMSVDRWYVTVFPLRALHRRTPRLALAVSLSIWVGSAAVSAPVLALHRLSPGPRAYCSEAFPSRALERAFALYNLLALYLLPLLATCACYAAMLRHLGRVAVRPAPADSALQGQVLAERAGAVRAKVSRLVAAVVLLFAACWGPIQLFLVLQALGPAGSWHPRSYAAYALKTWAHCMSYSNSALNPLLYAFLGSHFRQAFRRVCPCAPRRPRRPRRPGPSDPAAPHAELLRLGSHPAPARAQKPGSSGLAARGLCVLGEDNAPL

Row | SMILES | Potency | activation
40 | OCCOc1ccc(OCCO)cc1 | inactive | 
41 | N#CCC(=O)O | inactive | 
42 | Nc1ncnc2c1ncn2[C@@H]1O[C@H](COP(=O)(O)O)[C@@H](O)[C@H]1O | inactive | 
43 | CCc1ccc(C)nc1 | inactive | 
44 | CN(C)c1ccc(/C=C/c2ccc([N+](=O)[O-])cc2)cc1 |  | 7.36% [at 6.97 µM] (inactive)
45 | C/C=C(\C)C(=O)OC/C=C(\C)CCC=C(C)C | inactive | 
46 | CC(=O)/C=C/C1C(C)=CCC(C)C1(C)C (stereo not drawn) | inactive | 
47 | Cc1cccc(C)c1NC(=O)CC12CCCN1CCC2 | inactive | 
48 | CC(=O)N1CCN(c2ccc(O)cc2)CC1 | inactive | 
49 | C=C(C)C(=O)OCCCCCCOC(=O)C(=C)C | inactive | 
50 | O=C1CCN(c2ccccc2)N1 | inactive | 
51 | Cl/C(=C\n1cncn1)c1ccc(Cl)cc1Cl | inactive | 
52 | COc1cc(C(=O)N2CCCCCCC2)cc(OC)c1OC | inactive | 
53 | COC(=O)N[C@H](C(=O)N[C@@H](Cc1ccccc1)[C@@H](O)CN(Cc1ccc(-c2ccccn2)cc1)NC(=O)[C@@H](NC(=O)OC)C(C)(C)C)C(C)(C)C | inactive | 
54 | Clc1nc2ccccc2s1 | inactive | 
55 | COC(=O)Nc1nc2ccc(Sc3ccccc3)cc2[nH]1 | inactive | 
56 | CN1N=C(C(N)=O)CCC1=O | inactive | 
57 | CCCCC(CC)CCC(CC(C)C)OS(=O)(=O)O (stereo not drawn) | inactive | 
58 | CSc1cnccn1 | inactive | 
59 | CCCCCCCOC(=O)c1ccccc1C(=O)OCCCCCCC | inactive | 

Row | SMILES | Potency | activation
60 | CC1CC(=O)CC(C)(C)C1 (stereo not drawn) | inactive | 
61 | O=[Si]=O | inactive | 
62 | CCCCCCCC(OC)OC | inactive | 
63 | NS(=O)(=O)c1cc2c(cc1Cl)NC(CC1CCCC1)NS2(=O)=O (stereo not drawn) | inactive | 
64 | N#CCc1cccc(C(F)(F)F)c1 | inactive | 
65 | CC(C)(c1cc(Br)c(O)c(Br)c1)c1cc(Br)c(O)c(Br)c1 | inactive | 
66 | Clc1ccccc1-c1nc(-c2ccncc2)no1 | inactive | 
67 | CC(=O)C(C)O (stereo not drawn) | inactive | 
68 | CO[Si](CCCNCCNCCN)(OC)OC | inactive | 
69 | CC(=O)c1ccc2c(c1)CCCC2 | inactive | 
70 | Nc1c2ccccc2nc2ccccc12 | inactive | 
71 | NC(=O)c1cccc([N+](=O)[O-])c1 | inactive | 
72 | CCOc1cc(NC(C)=O)ccc1C(=O)OC | inactive | 
73 | CCCC(O)C(O)CO (stereo not drawn) | inactive | 
74 | O=C(O)c1ccc(O)cc1O | inactive | 
75 | C[Si](C)(C)Cl | inactive | 
76 | COC(=O)c1c(Cl)c(Cl)c(C(=O)OC)c(Cl)c1Cl | inactive | 
77 | Cc1ccc2n[nH]nc2c1 | inactive | 
78 | CCCOC(=O)C(C)O (stereo not drawn) | inactive | 
